# Measurements reported in the supplement of paper PMC12282887.
# ± gives the standard deviation of the averaged measurements.
# Tests used:
# Assay in all cases: promoter activity interaction Z-score (Lux/OD deviation from empty-vector control); higher = stronger promoter induction by the compound
# [1] = test system: E. coli BW25113 acrABp lux reporter
# Method in brief: (§1)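 In 384-well plates, 40 µl LB Lennox cultures of E. coli BW25113 with low-copy luxCDABE promoter reporters grew at 37°C. Optical density at 600 nm and light output were recorded every 30 min for 12 h, with windows of 0–8 h for wild type and 1–9 h for deletion strains, and wells under 10% of the median growth value were left out. Each value is a Z-transformed residual of growth-normalised luminescence fitted against a control.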
# [2] = test system: E. coli BW25113 micFp lux reporter
# Method in brief: as §1
# [3] = test system: E. coli BW25113 ompFp lux reporter
# Method in brief: as §1
# [4] = test system: E. coli BW25113 robp lux reporter
# Method in brief: as §1
# [5] = test system: E. coli BW25113 soxSp lux reporter
# Method in brief: as §1
# [6] = test system: E. coli BW25113 tolCp lux reporter
# Method in brief: as §1
# [7] = 0.53 µg/ml, genetic background: wild type
# [8] = 0.53 µg/ml, genetic background: ΔmarA
# [9] = 0.53 µg/ml, genetic background: Δrob
# [10] = 0.53 µg/ml, genetic background: ΔsoxS
# [11] = 1.1 µg/ml, genetic background: wild type
# [12] = 1.1 µg/ml, genetic background: ΔmarA
# [13] = 1.1 µg/ml, genetic background: Δrob
# [14] = 1.1 µg/ml, genetic background: ΔsoxS
# [15] = 2.1 µg/ml, genetic background: wild type
# [16] = 2.1 µg/ml, genetic background: ΔmarA
# [17] = 2.1 µg/ml, genetic background: Δrob
# [18] = 2.1 µg/ml, genetic background: ΔsoxS
# [19] = 4.2 µg/ml, genetic background: wild type
# [20] = 4.2 µg/ml, genetic background: ΔmarA
# [21] = 4.2 µg/ml, genetic background: Δrob
# [22] = 4.2 µg/ml, genetic background: ΔsoxS
smiles,measurement,setting,value
Cc1onc(-c2ccccc2)c1C(=O)N[C@@H]1C(=O)N2[C@@H]1SC(C)(C)[C@@H]2C(=O)O [Oxacillin],promoter activity interaction Z-score,[1]; [7],0.053 ± 0.18
same,promoter activity interaction Z-score,[1]; [8],-0.268 ± 0.44
same,promoter activity interaction Z-score,[1]; [9],-0.0793 ± 0.23
same,promoter activity interaction Z-score,[1]; [10],-0.33 ± 0.59
same,promoter activity interaction Z-score,[1]; [11],0.196 ± 0.12
same,promoter activity interaction Z-score,[1]; [12],1.12 ± 0.86
same,promoter activity interaction Z-score,[1]; [13],0.498 ± 0.18
same,promoter activity interaction Z-score,[1]; [14],-0.172 ± 0.078
same,promoter activity interaction Z-score,[1]; [15],0.0571 ± 0.33
same,promoter activity interaction Z-score,[1]; [16],0.268 ± 0.39
same,promoter activity interaction Z-score,[1]; [17],-0.074 ± 0.13
same,promoter activity interaction Z-score,[1]; [18],0.181 ± 0.15
same,promoter activity interaction Z-score,[1]; [19],0.273 ± 0.22
same,promoter activity interaction Z-score,[1]; [20],0.585 ± 0.21
same,promoter activity interaction Z-score,[1]; [21],0.529 ± 0.22
same,promoter activity interaction Z-score,[1]; [22],0.643 ± 0.31
same,promoter activity interaction Z-score,[2]; [7],-0.0698 ± 0.15
same,promoter activity interaction Z-score,[2]; [8],-0.00609 ± 0.034
same,promoter activity interaction Z-score,[2]; [9],0.0977 ± 0.018
same,promoter activity interaction Z-score,[2]; [10],-0.311 ± 0.1
same,promoter activity interaction Z-score,[2]; [11],0.087 ± 0.12
same,promoter activity interaction Z-score,[2]; [12],0.0472 ± 0.028
same,promoter activity interaction Z-score,[2]; [13],-0.0746 ± 0.027
same,promoter activity interaction Z-score,[2]; [14],-0.46 ± 0.051
same,promoter activity interaction Z-score,[2]; [15],-0.222 ± 0.18
same,promoter activity interaction Z-score,[2]; [16],-0.0625 ± 0.059
same,promoter activity interaction Z-score,[2]; [17],-0.00193 ± 0.23
same,promoter activity interaction Z-score,[2]; [18],-0.245 ± 0.077
same,promoter activity interaction Z-score,[2]; [19],-0.192 ± 0.041
same,promoter activity interaction Z-score,[2]; [20],-0.163 ± 0.035
same,promoter activity interaction Z-score,[2]; [21],-0.112 ± 0.052
same,promoter activity interaction Z-score,[2]; [22],-0.2749 ± 0.002
same,promoter activity interaction Z-score,[3]; [7],0.23 ± 0.46
same,promoter activity interaction Z-score,[3]; [8],-0.204 ± 0.21
same,promoter activity interaction Z-score,[3]; [9],0.703 ± 0.91
same,promoter activity interaction Z-score,[3]; [10],0.0892 ± 0.53
same,promoter activity interaction Z-score,[3]; [11],0.678 ± 0.061
same,promoter activity interaction Z-score,[3]; [12],0.797 ± 0.28
same,promoter activity interaction Z-score,[3]; [13],1.14 ± 0.72
same,promoter activity interaction Z-score,[3]; [14],-0.107 ± 0.53
same,promoter activity interaction Z-score,[3]; [15],0.461 ± 0.27
same,promoter activity interaction Z-score,[3]; [16],0.0383 ± 0.29
same,promoter activity interaction Z-score,[3]; [17],0.0292 ± 0.36
same,promoter activity interaction Z-score,[3]; [18],0.0474 ± 0.046
same,promoter activity interaction Z-score,[3]; [19],1.42 ± 0.14
same,promoter activity interaction Z-score,[3]; [20],1.05 ± 0.48
same,promoter activity interaction Z-score,[3]; [21],0.898 ± 0.69
same,promoter activity interaction Z-score,[3]; [22],0.846 ± 0.19
same,promoter activity interaction Z-score,[4]; [7],0.088 ± 0.58
same,promoter activity interaction Z-score,[4]; [8],-0.319 ± 0.36
same,promoter activity interaction Z-score,[4]; [9],0.652 ± 0.036
same,promoter activity interaction Z-score,[4]; [10],0.106 ± 0.47
same,promoter activity interaction Z-score,[4]; [11],0.612 ± 0.26
same,promoter activity interaction Z-score,[4]; [12],0.925 ± 0.46
same,promoter activity interaction Z-score,[4]; [13],0.609 ± 0.17
same,promoter activity interaction Z-score,[4]; [14],0.778 ± 0.55
same,promoter activity interaction Z-score,[4]; [15],0.467 ± 0.023
same,promoter activity interaction Z-score,[4]; [16],-0.206 ± 0.25
same,promoter activity interaction Z-score,[4]; [17],0.275 ± 0.38
same,promoter activity interaction Z-score,[4]; [18],0.757 ± 0.4
same,promoter activity interaction Z-score,[4]; [19],0.385 ± 0.34
same,promoter activity interaction Z-score,[4]; [20],1.01 ± 0.081
same,promoter activity interaction Z-score,[4]; [21],0.222 ± 0.11
same,promoter activity interaction Z-score,[4]; [22],1.08 ± 0.62
same,promoter activity interaction Z-score,[5]; [7],-0.0338 ± 0.24
same,promoter activity interaction Z-score,[5]; [8],-0.139 ± 0.028
same,promoter activity interaction Z-score,[5]; [9],-0.137 ± 0.026
same,promoter activity interaction Z-score,[5]; [10],0.0469 ± 0.46
same,promoter activity interaction Z-score,[5]; [11],0.0426 ± 0.12
same,promoter activity interaction Z-score,[5]; [12],0.0745 ± 0.03
same,promoter activity interaction Z-score,[5]; [13],-0.157 ± 0.17
same,promoter activity interaction Z-score,[5]; [14],-0.0373 ± 0.73
same,promoter activity interaction Z-score,[5]; [15],0.0115 ± 0.12
same,promoter activity interaction Z-score,[5]; [16],-0.148 ± 0.13
same,promoter activity interaction Z-score,[5]; [17],-0.0916 ± 0.13
same,promoter activity interaction Z-score,[5]; [18],0.0598 ± 0.27
same,promoter activity interaction Z-score,[5]; [19],-0.0461 ± 0.098
same,promoter activity interaction Z-score,[5]; [20],-0.0772 ± 0.096
same,promoter activity interaction Z-score,[5]; [21],-0.0369 ± 0.08
same,promoter activity interaction Z-score,[5]; [22],0.0279 ± 0.51
same,promoter activity interaction Z-score,[6]; [7],-0.367 ± 0.24
same,promoter activity interaction Z-score,[6]; [8],-0.79 ± 0.24
same,promoter activity interaction Z-score,[6]; [9],-0.414 ± 0.28
same,promoter activity interaction Z-score,[6]; [10],-0.864 ± 0.42
same,promoter activity interaction Z-score,[6]; [11],0.453 ± 0.31
same,promoter activity interaction Z-score,[6]; [12],0.956 ± 0.37
same,promoter activity interaction Z-score,[6]; [13],0.349 ± 0.2
same,promoter activity interaction Z-score,[6]; [14],-0.174 ± 0.0082
same,promoter activity interaction Z-score,[6]; [15],-0.798 ± 0.98
same,promoter activity interaction Z-score,[6]; [16],-0.615 ± 0.57
same,promoter activity interaction Z-score,[6]; [17],-0.016 ± 0.46
same,promoter activity interaction Z-score,[6]; [18],-0.0987 ± 0.39
same,promoter activity interaction Z-score,[6]; [19],-0.558 ± 0.11
same,promoter activity interaction Z-score,[6]; [20],-0.589 ± 0.39
same,promoter activity interaction Z-score,[6]; [21],-0.155 ± 0.7
same,promoter activity interaction Z-score,[6]; [22],-0.224 ± 1.2
